The structures appear in SMILES notation. Values joined by “and” are separate entries in the source; they are usually repeats but may differ in a detail not shown here. Equal values may be shown once. Results filed as inconclusive are left out. Unmarked numbers belong to inactive results. Active and inactive are the calls of the source. The call rests on the fitted dose curve; in most records, active means well fitted curve in the direction sought with a large enough effect; inconclusive means small, poorly fitted or top-dose-only effect, or another doubt; inactive means no such curve, though single readings can be large; an effect the other way counts as inactive or inconclusive.

The nature of assay [1]: Viability qHTS for spleen associated tyrosine kinase inhibitor (SYKi) naive MV4-11 cells (AID 1963823). Further: nearly all actives have a fitted effect of over 40% in size. The essentials:
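Luminescence from CellTiter-Glo, developed 10 min at room temperature, gave viability of MV4-11 cells never exposed to SYK inhibitor. Cells (500/well) had been incubated with compounds for 72 hr under standard culture conditions.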

A short description of assay [2]: Viability qHTS for spleen associated tyrosine kinase inhibitor (SYKi) drug resistant MV4-11 cells (AID 1963824). Further: nearly all actives have a fitted effect of over 35% in size. The essentials:
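SYK inhibitor-resistant MV4-11 AML cells, 500 per well, added to predispensed compounds and incubated 72 hr at 37 C, 5% CO2. Viability measured by CellTiter-Glo luminescence after 10 min at room temperature.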

Assay [3] can be described thus: Quantitative highthroughput screen to assess conditional lethalithy of NOMO1 cells grown in RPMI1640 with dialyzed fetal bovine serum (RPMI+ds) (AID 1963877). Further: nearly all actives have a fitted effect of over 30% in size.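 On Viability: series mostly up to about 46 µM; 100% = DMSO control wells and 0% = empty wells.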 The essentials: (§1)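 Each medium arm—HPLM with 10% dialyzed FBS, or RPMI1640 with 5 mM glucose and 10% untreated or dialyzed FBS—was screened against an 11-point, 3-fold compound titration for 48 h at 37 °C, with CellTiter-Glo luminescence as endpoint.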

The nature of assay [4]: Quantitative highthroughput screen to assess conditional lethalithy of NOMO1 cells grown in Human Plasma-Like Medium with dialyzed fetal bovine serum (HPLM+ds) (AID 1963878). Further: nearly all actives have a fitted effect of over 35% in size.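 On Viability: 100% = DMSO wells and 0% = empty wells on each plate.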 The essentials: as §1
The nature of assay [5]: Quantitative highthroughput screen to assess conditional lethalithy of P12 Ichikawa cells grown in Human Plasma-Like Medium with dialyzed fetal bovine serum (HPLM+ds) (AID 1963879). Further: nearly all actives have a fitted effect of over 35% in size. On Viability: series mostly up to about 46 µM. As to conditions: Potency: viability. The essentials: as §1
Assay [6] is described as follows: Quantitative highthroughput screen to assess conditional lethalithy of P12 Ichikawa cells grown in RPMI1640 with dialyzed fetal bovine serum (RPMI+ds) (AID 1963880). Further: nearly all actives have a fitted effect of over 35% in size.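 On Viability: 100% = DMSO wells and 0% = empty wells on each plate.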 As to conditions: Potency: P12-Ichikawa viability. The essentials: as §1
Assay [7] is described as follows: Quantitative highthroughput screen to assess conditional lethalithy of P12 Ichikawa cells grown in RPMI1640 with untreated serum (RPMI+s) (AID 1963881). Further: nearly all actives have a fitted effect of over 35% in size.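 On Viability: series mostly up to about 46 µM; 100% = DMSO wells and 0% = empty wells without cells.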 As to conditions: Potency: viability. The essentials: as §1
Assay [8] can be described thus: Quantitative highthroughput screen to assess conditional lethalithy of SEM cells grown in Human Plasma-Like Medium with dialyzed fetal bovine serum (HPLM+ds) (AID 1963882). Further: nearly all actives have a fitted effect of over 35% in size. On Viability: series mostly up to about 46 µM. The essentials:
as §1

Assay [9] in a line: Quantitative highthroughput screen to assess conditional lethalithy of SEM cells grown in RPMI1640 with unreated serum (RPMI+s) (AID 1963883). Further: nearly all actives have a fitted effect of over 35% in size.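 On Viability: 100% = DMSO wells and 0% = empty wells without cells.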 The essentials:
as §1

The nature of assay [10]: Quantitative highthroughput screen to assess conditional lethalithy of SEM cells grown in RPMI1640 with dialyzed fetal bovine serum (RPMI+ds) (AID 1963884). Further: nearly all actives have a fitted effect of over 35% in size.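 On Viability: series mostly up to about 46 µM; 100% = DMSO control wells and 0% = empty wells without cells.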 The essentials:
as §1

Assay [11] can be described thus: Cellular viability qHTS for adrenocortical cancer (ACC) cell line SW-13 (AID 1963989). Further: nearly all actives have a fitted effect of over 65% in size.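 On activity (max response): cells grown in serum-free medium with ITS supplement; on the % scale 0 is the no-effect control and ±100 the full control effect.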 As to conditions: SW-13 ACC cells viability, CellTiter-Glo, 48 h; activity (max response): stronger effect = lower value. The essentials:
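Luminescent ATP read-out (CellTiter-Glo, 20 min at room temperature) measured metabolically competent SW-13 cells after 48 h compound treatment. Final concentrations spanned up to 46 uM; bortezomib served as positive control.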

The nature of assay [12]: Cellular viability qHTS for adrenocortical cancer (ACC) cell line NCI-H295R (AID 1963990). Further: nearly all actives have a fitted effect of over 60% in size. The essentials:
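IC50 and maximal efficacy derive from four-parameter logistic modelling of titration curves, with reads scaled between DMSO-only wells (0%) and doxorubicin hydrochloride (100% inhibition). Compounds spanned up to 46 uM over 48 h.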
Potency means the concentration at half of the fitted maximal effect.

Consider `Cc1cc2cc3c(C)cc(=O)oc3c(C)c2o1`, for which the Potency entry in [1], in assay [2], in assay [3], in assay [4], in assay [5] and in assay [6] was “inactive” each time. Also, the Potency result in assay [7], in [8], in assay [9], in assay [10] and in assay [12] was “inactive” each time. Also, the activity (max response) in [11] was 0.204% and 7.11%.

For `CCCCNc1cc(C(=O)O)cc(S(N)(=O)=O)c1Oc1ccccc1`, the Potency entry in assay [1], in [2], in [3], in [4], in [5] and in assay [6] was “inactive” throughout. The Potency result in assay [7], in assay [8], in assay [9], in assay [10] and in assay [12] was “inactive” in each case. Besides, the activity (max response) in assay [11] is 16.2% and -1.57%.

For `Cn1cc(-c2ccncc2)c(-c2ccc(OCc3ccc4ccccc4n3)cc2)n1`, the Potency in [1] is 4.11 µM (active); in assay [2], 7.42 µM (active); in [5] it was 14800 nM (active); in [6] it was 8330 nM (active). In addition, the Potency entry in assay [3], in [4], in assay [8] and in [9] was “inactive” in each case.

With `CCCCCN(CCC12CC3CC(CC(C3)C1)C2)C(=O)NCCCc1ccncc1`, the Potency in assay [1] was 8.33 µM (active); in [2], 7.42 µM (active). Moreover, the Potency result in [3], in assay [4], in [5], in [6], in [7] and in assay [8] was “inactive” throughout. Further, the Potency entry in assay [9], in assay [10] and in assay [12] was “inactive” throughout. In assay [11], the activity (max response) is -15.8%.

As to `Cc1ccnc(NS(=O)(=O)c2ccc(NC(=O)Nc3ccc(S(=O)(=O)Nc4nccc(C)n4)cc3)cc2)n1`, the Potency entry in [1], in [2] and in assay [12] was “inactive” throughout. Moreover, the Potency is 469 nM (active) in assay [3]; 118 nM (active) in assay [4]; 264 nM (active) in assay [5]; 332 nM (active) in assay [6]; 469 nM (active) in assay [7]; 187 nM (active) in assay [8]. In addition, the Potency was 83.3 nM (active) in assay [9] and 105 nM (active) in assay [10].

For `C[C@]12C=CC(=O)C=C1CC[C@@H]1[C@@H]2C(=O)C[C@@]2(C)[C@H]1CC[C@]2(O)C(=O)CO`, the Potency entry in assay [1], in assay [2], in assay [3], in assay [4], in [5] and in assay [6] was “inactive” throughout. For the same compound, the Potency result in assay [7], in assay [8], in [9], in assay [10] and in assay [12] was “inactive” each time. For the same compound, the activity (max response) in assay [11] is -14.6% and 1.01%.

On to `NC(=O)N1CCC(CC(=O)N2CCC([C@H]3c4ncc(Br)cc4CCc4cc(Cl)cc(Br)c43)CC2)CC1`, for which the Potency in [1] was 5.9 µM (active); in [2] it was 4.17 µM (active). For the same compound, the Potency entry in assay [3] is “inactive”.

As to `NS(=O)(=O)c1cccc2c1C(=O)c1cccc(O)c1C2=O`, the Potency in [1] was 0.525 µM (active); in [2], 0.468 µM (active); in assay [3] it was 23500 nM (active); in assay [4], 20900 nM (active); in assay [5], 26400 nM (active); in assay [6] it was 26400 nM (active). The Potency is 6620 nM (active) in [8]; 1480 nM (active) in assay [9]; 372 nM (active) in assay [10]; 1260 nM (active) in assay [11]; 631 nM (active) in assay [12].

Turning to `OC[C@@H](O)[C@@H](O)[C@H](O)[C@@H](O)CO`, the Potency entry in assay [1], in assay [2], in assay [3], in assay [4], in assay [5] and in assay [6] was “inactive” in each case. Besides, the Potency result in assay [7], in assay [8], in [10] and in [12] was “inactive” in each case. Besides, in [11], the activity (max response) was 3.97%.

`COc1cc(C)c(Sc2cnc(NC(=O)c3ccc(CNC(C)C(C)(C)C)cc3)s2)cc1C(=O)N1CCN(C(C)=O)CC1` (stereo not drawn): the Potency is 2.63 µM (active) in assay [1]; 3.32 µM (active) in assay [2]; 20900 nM (active) in assay [3]; 23500 nM (active) in assay [4]; 4180 nM (active) in assay [8]; 4180 nM (active) in assay [9]. The Potency in [10] is 3320 nM (active); in assay [12], 8910 nM (active).

Take `OCCCNc1cc(-c2ccnc(Nc3cccc(Cl)c3)n2)ccn1`: the Potency in assay [1] is 82 nM (active) and 83.3 nM (active); in assay [2], 58 nM (active) and 66.1 nM (active); in assay [3] it was 209 nM (active); in assay [4], 235 nM (active); in assay [5] it was 662 nM (active); in assay [7], 526 nM (active). Moreover, the Potency in [8] is 166 nM (active); in [9], 235 nM (active); in assay [10], 209 nM (active); in assay [11] it was 447 nM (active); in assay [12] it was 316 nM (active).

Consider `C[C@@H]1C[C@H]2[C@@H]3CCC4=CC(=O)C=C[C@]4(C)[C@@]3(Cl)[C@@H](O)C[C@]2(C)[C@@]1(OC(=O)c1ccco1)C(=O)CCl`, for which the Potency in [1] was 16.8 µM (active) and 8.33 µM (active); in [2], 8.41 µM (active) and 4.68 µM (active); in assay [3], 6620 nM (active); in assay [4] it was 1180 nM (active). The Potency result in [8], in assay [9] and in assay [10] was “inactive” in each case.

In the case of `CCCCCCCCCCCCc1ccc(S(=O)(=O)Nc2nncs2)cc1`, the Potency in assay [1] was 16.4 µM (active); in assay [4], 7430 nM (active); in assay [9], 3320 nM (active); in assay [10], 6620 nM (active). Also, the Potency result in assay [2], in assay [3], in [7], in assay [8] and in assay [12] was “inactive” in each case. In addition, the activity (max response) in [11] was -13.1%.

Source of the values: PubChem BioAssay (NCATS).
